# Results published in the supplement of paper PMC10849652.
# Of roughly 7,900 targets only a part is listed; those with a hit were picked by preference. About 0.6% of all pairs of compound and target were hits. Values without a mark were called inactive.
# Legend:
# Assay in all cases: log2 fold change, soluble protein after heating vs DMSO (PISA); higher = thermal stabilisation; K562 cells, 10 uM, 30 min; active = over 0.2 and 3.5 SD of the protein, either way, in both replicates (recomputed)
# [1] = compound: COC1=CC=C(C=C1)CN2C=CC3=C2C=C(C=C3)C(=O)NO
# Method in brief: (§1)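 Thermal stability values are relative to control samples and come from duplicates. They are expressed as log2 fold changes. For measurement, K562 cells (2×10^6 cells/mL) received 10 μM compound for 30 min, and aliquots were heated for 3 min over 48°C-58°C, pooled, and extracted at 4°C in PBS with 0.5% NP-40. Soluble protein, the supernatant after 21,000xg for 90 min, was quantified by TMTpro 16plex LC-MS/MS with equalised channel sums.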
# filanesib = compound: CON(C)C(=O)N1N=C(c2cc(F)ccc2F)S[C@@]1(CCCN)c1ccccc1 [filanesib]
# Method in brief: as §1
# zotarolimus = compound: CO[C@H]1C[C@@H]2CC[C@@H](C)[C@@](O)(O2)C(=O)C(=O)N2CCCC[C@H]2C(=O)O[C@H]([C@H](C)C[C@@H]2CC[C@H](n3cnnn3)[C@H](OC)C2)CC(=O)[C@H](C)/C=C(\C)[C@@H](O)[C@@H](OC)C(=O)[C@H](C)C[C@H](C)/C=C/C=C/C=C/1C [zotarolimus]
# Method in brief: as §1
# idasanutlin = compound: COc1cc(C(=O)O)ccc1NC(=O)[C@@H]1N[C@@H](CC(C)(C)C)[C@](C#N)(c2ccc(Cl)cc2F)[C@H]1c1cccc(Cl)c1F [idasanutlin]
# Method in brief: as §1
# alisertib = compound: COc1cc(Nc2ncc3c(n2)-c2ccc(Cl)cc2C(c2c(F)cccc2OC)=NC3)ccc1C(=O)O [alisertib]
# Method in brief: as §1
# [2] = compound: COc1cc2nc(-c3cc(F)ccc3O)nc(N[C@@H]3CNC[C@H]3C(C)(C)O)c2cc1OC
# Method in brief: as §1
# gefitinib = compound: COc1cc2ncnc(Nc3ccc(F)c(Cl)c3)c2cc1OCCCN1CCOCC1 [gefitinib]
# Method in brief: as §1
# [3] = compound: COc1cccc2cc(-c3nc([C@H]4CC[C@H](C(=O)O)CC4)n4ncnc(N)c34)[nH]c12
# Method in brief: as §1
# lapatinib = compound: CS(=O)(=O)CCNCc1ccc(-c2ccc3ncnc(Nc4ccc(OCc5cccc(F)c5)c(Cl)c4)c3c2)o1 [lapatinib]
# Method in brief: as §1
# pictilisib = compound: CS(=O)(=O)N1CCN(Cc2cc3nc(-c4cccc5[nH]ncc45)nc(N4CCOCC4)c3s2)CC1 [pictilisib]
# Method in brief: as §1
# Chain of UniProt Q14320 (Q14320 whole entry, looked up): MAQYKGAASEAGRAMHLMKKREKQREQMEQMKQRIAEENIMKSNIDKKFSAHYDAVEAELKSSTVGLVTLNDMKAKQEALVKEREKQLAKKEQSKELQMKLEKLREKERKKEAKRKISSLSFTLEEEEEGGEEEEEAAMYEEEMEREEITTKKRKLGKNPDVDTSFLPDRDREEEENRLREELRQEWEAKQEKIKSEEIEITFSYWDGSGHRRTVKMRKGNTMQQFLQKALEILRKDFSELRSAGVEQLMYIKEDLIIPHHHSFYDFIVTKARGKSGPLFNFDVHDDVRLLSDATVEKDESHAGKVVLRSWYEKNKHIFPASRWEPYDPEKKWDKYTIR
# Chain of UniProt Q96DT5 (Q96DT5 whole entry, looked up): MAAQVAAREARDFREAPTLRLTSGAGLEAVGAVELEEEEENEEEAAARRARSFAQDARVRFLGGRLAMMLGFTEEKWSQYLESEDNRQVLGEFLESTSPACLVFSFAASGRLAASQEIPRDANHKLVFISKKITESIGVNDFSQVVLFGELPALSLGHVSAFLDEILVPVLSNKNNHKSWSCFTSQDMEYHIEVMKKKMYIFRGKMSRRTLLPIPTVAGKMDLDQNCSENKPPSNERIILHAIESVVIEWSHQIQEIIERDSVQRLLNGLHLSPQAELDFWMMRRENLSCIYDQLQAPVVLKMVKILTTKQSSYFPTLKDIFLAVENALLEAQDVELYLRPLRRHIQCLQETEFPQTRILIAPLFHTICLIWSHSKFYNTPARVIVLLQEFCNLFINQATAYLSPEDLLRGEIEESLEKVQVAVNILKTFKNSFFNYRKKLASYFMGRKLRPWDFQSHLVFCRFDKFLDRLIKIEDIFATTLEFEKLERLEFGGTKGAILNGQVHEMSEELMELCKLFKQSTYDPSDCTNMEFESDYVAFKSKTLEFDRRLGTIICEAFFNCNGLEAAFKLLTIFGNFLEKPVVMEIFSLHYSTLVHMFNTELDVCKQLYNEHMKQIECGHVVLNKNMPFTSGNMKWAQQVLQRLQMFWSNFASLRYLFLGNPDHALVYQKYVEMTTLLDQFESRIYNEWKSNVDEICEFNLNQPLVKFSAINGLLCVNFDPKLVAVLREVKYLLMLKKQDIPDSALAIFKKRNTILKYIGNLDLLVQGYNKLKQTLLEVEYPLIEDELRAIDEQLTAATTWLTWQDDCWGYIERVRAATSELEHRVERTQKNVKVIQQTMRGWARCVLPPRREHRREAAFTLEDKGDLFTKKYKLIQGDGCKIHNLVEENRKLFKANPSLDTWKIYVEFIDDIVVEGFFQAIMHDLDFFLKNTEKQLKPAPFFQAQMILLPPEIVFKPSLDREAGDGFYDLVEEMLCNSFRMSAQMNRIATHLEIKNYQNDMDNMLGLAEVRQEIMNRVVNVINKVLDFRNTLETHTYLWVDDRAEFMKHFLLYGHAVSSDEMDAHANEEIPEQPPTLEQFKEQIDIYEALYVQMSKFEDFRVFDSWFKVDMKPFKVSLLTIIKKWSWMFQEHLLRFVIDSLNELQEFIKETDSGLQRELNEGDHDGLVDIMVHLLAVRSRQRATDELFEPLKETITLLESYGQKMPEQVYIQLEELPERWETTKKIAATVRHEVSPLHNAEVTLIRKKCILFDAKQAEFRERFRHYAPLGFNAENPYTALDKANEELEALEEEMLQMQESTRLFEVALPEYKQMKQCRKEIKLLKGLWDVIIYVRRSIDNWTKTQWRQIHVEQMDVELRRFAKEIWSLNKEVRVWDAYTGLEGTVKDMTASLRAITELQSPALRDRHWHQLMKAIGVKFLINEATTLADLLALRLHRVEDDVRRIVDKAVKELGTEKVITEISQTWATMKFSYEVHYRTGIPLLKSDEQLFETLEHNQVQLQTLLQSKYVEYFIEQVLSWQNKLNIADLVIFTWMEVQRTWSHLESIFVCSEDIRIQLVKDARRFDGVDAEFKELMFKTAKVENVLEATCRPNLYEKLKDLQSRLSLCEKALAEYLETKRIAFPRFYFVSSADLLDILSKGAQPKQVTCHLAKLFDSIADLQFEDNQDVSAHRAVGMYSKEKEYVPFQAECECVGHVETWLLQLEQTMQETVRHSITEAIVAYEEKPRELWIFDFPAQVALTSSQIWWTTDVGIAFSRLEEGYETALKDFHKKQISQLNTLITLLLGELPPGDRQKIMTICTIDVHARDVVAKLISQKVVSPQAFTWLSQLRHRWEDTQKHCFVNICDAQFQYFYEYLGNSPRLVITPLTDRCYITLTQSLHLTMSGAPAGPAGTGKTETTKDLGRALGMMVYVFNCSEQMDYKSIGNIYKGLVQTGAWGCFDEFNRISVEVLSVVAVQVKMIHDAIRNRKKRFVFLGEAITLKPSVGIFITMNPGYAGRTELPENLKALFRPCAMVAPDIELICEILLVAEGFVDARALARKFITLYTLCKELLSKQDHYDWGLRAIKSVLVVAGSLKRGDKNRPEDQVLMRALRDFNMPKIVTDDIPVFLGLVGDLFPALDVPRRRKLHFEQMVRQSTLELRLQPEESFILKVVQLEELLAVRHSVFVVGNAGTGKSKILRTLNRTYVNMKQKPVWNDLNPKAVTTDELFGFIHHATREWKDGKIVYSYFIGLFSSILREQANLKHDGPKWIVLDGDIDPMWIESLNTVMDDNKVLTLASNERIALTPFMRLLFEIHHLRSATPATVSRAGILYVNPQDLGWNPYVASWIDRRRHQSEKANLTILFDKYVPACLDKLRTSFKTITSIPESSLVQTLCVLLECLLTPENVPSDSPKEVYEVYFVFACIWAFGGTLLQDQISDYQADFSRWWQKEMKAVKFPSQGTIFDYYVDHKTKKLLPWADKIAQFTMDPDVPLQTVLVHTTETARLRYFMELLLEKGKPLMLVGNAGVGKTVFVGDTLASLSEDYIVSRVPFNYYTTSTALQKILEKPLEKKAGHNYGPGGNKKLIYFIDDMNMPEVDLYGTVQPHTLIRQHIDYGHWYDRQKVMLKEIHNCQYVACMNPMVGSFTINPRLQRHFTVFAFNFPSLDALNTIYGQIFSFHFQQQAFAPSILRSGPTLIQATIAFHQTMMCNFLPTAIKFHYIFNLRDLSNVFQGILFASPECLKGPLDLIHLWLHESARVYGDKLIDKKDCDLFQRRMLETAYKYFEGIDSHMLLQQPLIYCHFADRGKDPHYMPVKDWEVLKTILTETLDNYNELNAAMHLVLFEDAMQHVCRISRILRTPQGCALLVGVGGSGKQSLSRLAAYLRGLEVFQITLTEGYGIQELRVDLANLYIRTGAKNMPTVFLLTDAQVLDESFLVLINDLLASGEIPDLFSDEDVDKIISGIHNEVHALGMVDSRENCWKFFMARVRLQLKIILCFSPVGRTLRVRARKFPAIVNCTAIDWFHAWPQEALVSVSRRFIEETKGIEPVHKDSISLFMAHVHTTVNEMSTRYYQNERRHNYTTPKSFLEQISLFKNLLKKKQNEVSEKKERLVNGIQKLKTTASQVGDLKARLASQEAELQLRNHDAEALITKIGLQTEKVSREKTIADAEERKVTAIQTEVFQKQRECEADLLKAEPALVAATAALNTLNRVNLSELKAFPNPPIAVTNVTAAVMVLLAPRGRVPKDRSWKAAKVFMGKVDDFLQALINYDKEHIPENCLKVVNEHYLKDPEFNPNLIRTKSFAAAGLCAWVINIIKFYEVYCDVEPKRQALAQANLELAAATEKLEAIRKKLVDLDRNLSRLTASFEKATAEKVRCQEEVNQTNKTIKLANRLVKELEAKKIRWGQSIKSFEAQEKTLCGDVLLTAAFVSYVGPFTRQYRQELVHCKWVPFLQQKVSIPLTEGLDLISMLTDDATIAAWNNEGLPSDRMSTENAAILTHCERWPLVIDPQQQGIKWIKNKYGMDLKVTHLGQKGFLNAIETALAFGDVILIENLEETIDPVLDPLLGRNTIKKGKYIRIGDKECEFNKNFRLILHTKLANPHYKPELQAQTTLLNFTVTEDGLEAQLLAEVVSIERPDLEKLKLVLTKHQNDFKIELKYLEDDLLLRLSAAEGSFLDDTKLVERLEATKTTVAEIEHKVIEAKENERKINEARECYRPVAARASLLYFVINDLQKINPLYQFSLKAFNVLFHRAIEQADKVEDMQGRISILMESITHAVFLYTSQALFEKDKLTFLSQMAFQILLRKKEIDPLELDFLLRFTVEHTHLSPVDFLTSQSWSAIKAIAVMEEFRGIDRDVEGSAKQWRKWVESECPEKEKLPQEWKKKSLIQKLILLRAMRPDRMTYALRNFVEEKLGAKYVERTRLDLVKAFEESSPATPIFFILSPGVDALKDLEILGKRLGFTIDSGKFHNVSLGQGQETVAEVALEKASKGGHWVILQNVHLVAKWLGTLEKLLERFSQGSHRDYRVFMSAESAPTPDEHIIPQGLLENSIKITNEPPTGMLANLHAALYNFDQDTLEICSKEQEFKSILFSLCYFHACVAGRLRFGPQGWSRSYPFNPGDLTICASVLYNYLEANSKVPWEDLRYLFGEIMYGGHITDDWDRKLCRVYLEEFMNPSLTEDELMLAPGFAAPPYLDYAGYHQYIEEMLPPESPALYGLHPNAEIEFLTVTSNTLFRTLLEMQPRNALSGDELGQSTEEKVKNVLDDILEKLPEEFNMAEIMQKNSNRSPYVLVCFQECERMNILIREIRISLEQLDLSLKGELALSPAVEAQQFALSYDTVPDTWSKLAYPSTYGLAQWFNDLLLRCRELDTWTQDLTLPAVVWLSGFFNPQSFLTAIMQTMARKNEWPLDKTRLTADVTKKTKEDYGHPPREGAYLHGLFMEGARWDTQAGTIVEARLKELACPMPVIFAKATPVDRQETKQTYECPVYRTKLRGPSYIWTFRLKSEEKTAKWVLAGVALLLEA
# Chain of UniProt Q9NXF7 (Q9NXF7 whole entry, looked up): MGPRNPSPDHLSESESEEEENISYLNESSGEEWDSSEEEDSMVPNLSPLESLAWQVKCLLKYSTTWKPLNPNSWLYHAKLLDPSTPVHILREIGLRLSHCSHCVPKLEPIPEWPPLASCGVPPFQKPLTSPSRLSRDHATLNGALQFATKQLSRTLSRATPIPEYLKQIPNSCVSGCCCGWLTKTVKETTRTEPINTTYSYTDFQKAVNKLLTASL
Target,log2 fold change [1],log2 fold change (filanesib),log2 fold change (zotarolimus),log2 fold change (idasanutlin),log2 fold change (alisertib),log2 fold change [2],log2 fold change (gefitinib),log2 fold change [3],log2 fold change (lapatinib),log2 fold change (pictilisib)
DNM2 (UniProt P50570),-0.022,-0.107,0.016,-0.078,-0.073,0.099,0.002,0.023,-0.026,0.021
DPH5 isoform 5 (UniProt Q9H2P9),-0.01,-0.024,-0.002,-0.049,-0.037,-0.071,0.017,0.046,0.043,-0.006
DCTPP1 (UniProt Q9H773),0.023,-0.02,0.083,-0.061,-0.067,-0.091,0,0.038,-0.058,-0.05
EHD2 (UniProt Q9NZN4),0.001,-0.013,0.007,-0.025,-0.02,0.092,-0.034,0.055,-0.06,-0.051
ERCC6 (UniProt Q03468),-0.067,-0.268,0.102,-0.14,0.102,-0.002,0.026,-0.042,0.077,-0.04
CUEDC2 (UniProt Q9H467),0.233,0.018,0,0.005,-0.035,-0.018,0.168,0.023,-0.035,0.014
FAM118A (UniProt Q9NWS6),0.213,-0.15,0.032,-0.323,0.383,0.023,0.022,-0.044,0,0.207
FAF2 (UniProt Q96CS3),-0.019,-0.022,0.035,0.007,0.004,-0.011,0.056,0.009,0.029,0.017
EHBP1L1 (UniProt Q8N3D4),0.054,0.147,0.065,-0.021,-0.098,0.119,-0.009,-0.026,0.03,0.217
DDX5 (UniProt P17844),0.118,0.013,0.062,0.024,0.006,0.088,0.031,0.004,0.02,0.097
EEF1B2 (UniProt P24534),0.033,0.031,0.035,0.007,0.023,0.03,0.024,-0.061,-0.029,0.014
DNAH11 (UniProt Q96DT5),0,0.047,0.04,0.03,-0.025,-0.137,-0.002,-0.203,0.216,0.552
DHCR7 (UniProt Q9UBM7),-0.182,-0.025,-0.088,-0.278,0.01,0.101,0.088,-0.167,-0.009,-0.115
CTSZ (UniProt Q9UBR2),0.073,-0.05,0.011,-0.019,-0.079,-0.172,0.035,0.07,0.015,0.176
FAM241A (UniProt Q8N8J7),0.226,-0.828 (active),-0.045,0.018,-0.038,0.042,0.044,-0.006,-0.038,0
CUX1 isoform 2 (UniProt Q13948),-0.095,0.077,-0.007,-0.043,0.012,-0.062,-0.029,0.074,0.009,0.018
DCAF16 (UniProt Q9NXF7),0.065,0.077,0.035,0.037,-0.07,0.021,0.022,0,-0.168,0.132
DBN1 isoform 3 (UniProt Q16643),0.012,0.182,0.074,0.061,-0.023,-0.024,0.05,0.084,-0.041,-0.111
DNAJC7 (UniProt Q99615),0.037,-0.025,0.07,-0.043,-0.044,-0.031,0.068,-0.031,0,0.014
DPYSL2 (UniProt Q16555),-0.082,0.006,-0.06,0.029,0.093,0.055,-0.041,0.038,0.029,0.262 (active)
"FADS1, A0A0A0MR51",-0.31 (active),-0.112,-0.004,0.055,-0.007,-0.111,0.049,0.009,0.044,-0.092
EIF4G1 isoform 8 (UniProt Q04637),0.01,0.067,-0.121,0.09,-0.007,-0.003,-0.114,-0.369,-0.073,-0.27
DMXL1 (UniProt Q9Y485),0.023,0.046,-0.008,-0.012,-0.003,0.02,-0.029,-0.003,-0.02,-0.015
DTWD2 (UniProt Q8NBA8),-0.229,0.307,-0.036,-0.073,0.069,-0.18,-0.159,0.002,0.151,-0.042
EBNA1BP2 (UniProt Q99848),-0.054,0.686,0.069,0.283,-0.172,-0.095,-0.01,-0.216,0.153,-0.069
ERCC2 (UniProt P18074),-0.024,0.018,0.068,0.063,0.001,-0.061,-0.03,-0.021,0.049,0.042
EXTL2 (UniProt Q9UBQ6),0.051,-0.023,-0.147,-0.121,-0.144,-0.094,0.075,0.123,0.05,-0.111
DDB1 (UniProt Q16531),-0.024,-0.015,-0.017,-0.029,-0.06,0.006,-0.012,0.061,-0.022,0.025
EXOC5 (UniProt O00471),-0.005,-0.051,0.089,-0.079,-0.01,0.123,-0.024,-0.015,-0.028,-0.055
FAM50A (UniProt Q14320),-0.019,-0.008,0.026,-0.025,-0.003,-0.026,0.039,-0.025,0.022,0.056
